# Data from publication PMC11006913.
# Numbering of substitutions follows the chain as printed.
# Key:
# Assay in all cases: PBM; 200 nM protein, PBS
# Details in all cases: dsDNA, one strand shown
# NKX2-6 [1] = target: T1, NKX2-6 (Homo sapiens, UniProt A6NCS4 118-204, F151L)
# T1 sequence: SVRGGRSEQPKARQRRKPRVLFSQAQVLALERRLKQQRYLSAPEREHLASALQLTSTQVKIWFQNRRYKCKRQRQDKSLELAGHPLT
# NKX3-2 [2] = target: NKX3-2 (Homo sapiens, UniProt P78367 192-278, P234S)
# NKX3-2 [3] = target: NKX3-2 (Homo sapiens, UniProt P78367 192-278)
# NKX2-6 [4] = target: T2, NKX2-6 (Homo sapiens, UniProt A6NCS4 118-204, R150C)
# T2 sequence: T1 sequence with R33C, L34F
# NKX3-2 (Homo sapiens, UniProt P78367 192-278), sequence (P78367 192-278): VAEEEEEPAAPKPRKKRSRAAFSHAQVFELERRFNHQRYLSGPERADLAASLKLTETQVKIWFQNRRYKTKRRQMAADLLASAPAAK
# NKX3-2 (Homo sapiens, UniProt P78367 192-278, P234S), sequence (P78367 192-278 P234S): as the sequence (P78367 192-278) above, with P43S counted along it
sequence,measurement,setting,value
AGCCTGGG,binding signal,NKX2-6 [1],"9.24 upbm affinity estimate (log intensity, higher = more binding, comparable within an allelic series)"
GACTGGCC,binding signal,NKX3-2 [2],"10.5 upbm affinity estimate (log intensity, higher = more binding, comparable within an allelic series)"
same,binding signal,NKX3-2 [3],"10.5 upbm affinity estimate (log intensity, higher = more binding, comparable within an allelic series)"
GACTCGGC,binding signal,NKX2-6 [1],"9.23 upbm affinity estimate (log intensity, higher = more binding, comparable within an allelic series)"
GACGCCGC,binding signal,NKX2-6 [4],"9.27 upbm affinity estimate (log intensity, higher = more binding, comparable within an allelic series)"
CGGGCTAG,binding signal,NKX2-6 [4],"9.48 upbm affinity estimate (log intensity, higher = more binding, comparable within an allelic series)"
CGGGGGTC,binding signal,NKX2-6 [4],"9.26 upbm affinity estimate (log intensity, higher = more binding, comparable within an allelic series)"
